# Paper PMC7862700, “An all-to-all approach to the identification of sequence-specific readers for epigenetic DNA modifications on cytosine”
# Assays:
# Assay in all cases: DAPPL (digital affinity profiling via proximity ligation, sequencing); 10 mM Tris-HCl pH 7.5, 50 mM NaCl, 1 mM DTT, 4% glycerol, room temperature, 30 min; GST-TFs on glutathione beads, 16-mer random dsDNA library, 0.1% formaldehyde crosslink after washing; high values mean tight binding
# Settings in all cases: protein: recombinant; tags: N-terminal GST; dsDNA, one strand shown
# [1] = target: T1, FEV (Homo sapiens, UniProt Q99581 1-238)
# T1 sequence: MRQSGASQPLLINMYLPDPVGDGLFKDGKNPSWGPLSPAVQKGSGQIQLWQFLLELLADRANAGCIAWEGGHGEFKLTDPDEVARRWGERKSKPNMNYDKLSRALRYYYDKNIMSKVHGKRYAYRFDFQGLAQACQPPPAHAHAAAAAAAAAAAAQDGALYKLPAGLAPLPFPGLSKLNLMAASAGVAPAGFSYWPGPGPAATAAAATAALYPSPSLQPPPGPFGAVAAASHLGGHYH
# In short: (§1)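 After expression in yeast as GST fusions, human transcription factors were bound to glutathione beads, DNA-barcoded and mixed with a tag-only sample. The pools were incubated with 200 nmole of a 16-mer random double-stranded DNA library in Tris/NaCl/DTT/glycerol buffer (30 min, room temperature), washed and crosslinked with 0.1% formaldehyde. Proximity ligation with BsaI/T4 ligase ran for 1 h at 37 °C, before PCR amplification and sequencing on an Illumina NextSeq500. Binding signal is a hexamer's read frequency for a factor divided by its frequency for the tag-only sample.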
# [2] = target: ETV5 (Homo sapiens, UniProt P41161 1-510)
# In short: as §1
# [3] = target: T2, SPIC (Homo sapiens, UniProt Q8N5J4 1-248)
# T2 sequence: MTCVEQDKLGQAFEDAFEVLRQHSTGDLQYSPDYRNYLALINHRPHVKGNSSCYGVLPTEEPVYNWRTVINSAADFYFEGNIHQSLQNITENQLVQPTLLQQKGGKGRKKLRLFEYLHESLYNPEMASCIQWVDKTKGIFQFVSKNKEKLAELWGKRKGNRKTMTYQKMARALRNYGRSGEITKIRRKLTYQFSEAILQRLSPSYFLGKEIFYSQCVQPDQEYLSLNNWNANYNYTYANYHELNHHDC
# In short: as §1
# [4] = target: ELF4 (Homo sapiens, UniProt Q99607 1-663)
# In short: as §1
# [5] = target: T3, ELK4 (Homo sapiens, UniProt P28324-2 1-405)
# T3 sequence: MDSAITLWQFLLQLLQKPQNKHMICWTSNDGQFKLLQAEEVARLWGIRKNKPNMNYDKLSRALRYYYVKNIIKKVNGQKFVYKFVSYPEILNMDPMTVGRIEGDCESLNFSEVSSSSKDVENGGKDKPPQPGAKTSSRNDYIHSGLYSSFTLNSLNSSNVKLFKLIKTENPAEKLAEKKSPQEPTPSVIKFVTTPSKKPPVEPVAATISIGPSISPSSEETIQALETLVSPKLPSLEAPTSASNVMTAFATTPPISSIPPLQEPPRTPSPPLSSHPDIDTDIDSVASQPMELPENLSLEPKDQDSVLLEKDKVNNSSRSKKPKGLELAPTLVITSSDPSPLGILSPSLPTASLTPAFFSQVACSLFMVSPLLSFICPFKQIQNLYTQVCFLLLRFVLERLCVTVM
# In short: as §1
# [6] = target: T4, ETV2 (Homo sapiens, UniProt O00321 1-342)
# T4 sequence: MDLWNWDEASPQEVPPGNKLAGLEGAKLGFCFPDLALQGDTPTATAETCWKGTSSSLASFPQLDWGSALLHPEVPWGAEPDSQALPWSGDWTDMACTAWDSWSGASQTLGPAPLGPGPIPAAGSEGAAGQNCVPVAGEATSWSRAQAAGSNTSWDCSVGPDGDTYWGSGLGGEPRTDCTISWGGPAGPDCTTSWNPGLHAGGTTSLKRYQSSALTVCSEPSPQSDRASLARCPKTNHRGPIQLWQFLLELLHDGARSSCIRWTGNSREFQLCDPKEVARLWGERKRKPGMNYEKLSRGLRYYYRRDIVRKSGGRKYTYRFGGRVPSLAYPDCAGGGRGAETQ
# In short: as §1
# [7] = target: T5, ELF3 (Homo sapiens, UniProt P78545 1-371)
# T5 sequence: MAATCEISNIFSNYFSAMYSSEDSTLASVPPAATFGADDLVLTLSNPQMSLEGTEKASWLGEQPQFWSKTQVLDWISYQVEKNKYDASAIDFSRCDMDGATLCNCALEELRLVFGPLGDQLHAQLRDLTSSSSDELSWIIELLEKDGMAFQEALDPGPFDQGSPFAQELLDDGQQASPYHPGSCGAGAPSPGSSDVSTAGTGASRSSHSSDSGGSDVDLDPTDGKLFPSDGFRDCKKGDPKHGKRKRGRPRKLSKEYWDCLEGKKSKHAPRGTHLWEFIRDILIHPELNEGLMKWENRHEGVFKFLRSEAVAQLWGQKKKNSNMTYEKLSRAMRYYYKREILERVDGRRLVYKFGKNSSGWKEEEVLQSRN
# In short: as §1
# [8] = target: ETV1 (Homo sapiens, UniProt P50549 1-477)
# In short: as §1
# [9] = target: T6, ERF (Homo sapiens, UniProt P50548 1-548)
# T6 sequence: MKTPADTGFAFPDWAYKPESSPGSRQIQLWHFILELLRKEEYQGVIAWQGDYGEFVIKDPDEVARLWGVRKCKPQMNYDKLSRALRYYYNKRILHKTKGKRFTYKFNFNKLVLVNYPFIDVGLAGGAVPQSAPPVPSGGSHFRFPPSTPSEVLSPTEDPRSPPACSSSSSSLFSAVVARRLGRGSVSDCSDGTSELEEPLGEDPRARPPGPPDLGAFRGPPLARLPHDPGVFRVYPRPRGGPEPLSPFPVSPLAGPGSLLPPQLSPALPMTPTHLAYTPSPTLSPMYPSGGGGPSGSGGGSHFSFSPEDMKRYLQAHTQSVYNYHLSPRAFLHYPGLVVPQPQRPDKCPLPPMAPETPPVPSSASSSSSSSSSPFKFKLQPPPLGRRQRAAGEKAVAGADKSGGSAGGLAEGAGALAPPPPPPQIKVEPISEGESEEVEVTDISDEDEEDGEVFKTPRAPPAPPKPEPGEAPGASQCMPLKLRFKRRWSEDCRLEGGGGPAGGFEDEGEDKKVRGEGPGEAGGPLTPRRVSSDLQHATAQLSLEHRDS
# In short: as §1
# [10] = target: T7, ETV3L (Homo sapiens, UniProt Q6ZN32 1-361)
# T7 sequence: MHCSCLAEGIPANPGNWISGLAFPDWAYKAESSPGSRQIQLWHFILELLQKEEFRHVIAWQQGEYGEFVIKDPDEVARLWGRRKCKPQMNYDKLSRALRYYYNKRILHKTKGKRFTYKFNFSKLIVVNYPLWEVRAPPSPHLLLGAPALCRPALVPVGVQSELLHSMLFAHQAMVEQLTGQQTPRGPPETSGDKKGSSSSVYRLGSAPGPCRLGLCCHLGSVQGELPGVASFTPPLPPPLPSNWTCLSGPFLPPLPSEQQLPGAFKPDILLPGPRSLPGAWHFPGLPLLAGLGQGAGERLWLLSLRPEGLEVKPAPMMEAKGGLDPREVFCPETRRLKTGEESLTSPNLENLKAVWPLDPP
# In short: as §1
# [11] = target: T8, ETS2 (Homo sapiens, UniProt P15036 1-469)
# T8 sequence: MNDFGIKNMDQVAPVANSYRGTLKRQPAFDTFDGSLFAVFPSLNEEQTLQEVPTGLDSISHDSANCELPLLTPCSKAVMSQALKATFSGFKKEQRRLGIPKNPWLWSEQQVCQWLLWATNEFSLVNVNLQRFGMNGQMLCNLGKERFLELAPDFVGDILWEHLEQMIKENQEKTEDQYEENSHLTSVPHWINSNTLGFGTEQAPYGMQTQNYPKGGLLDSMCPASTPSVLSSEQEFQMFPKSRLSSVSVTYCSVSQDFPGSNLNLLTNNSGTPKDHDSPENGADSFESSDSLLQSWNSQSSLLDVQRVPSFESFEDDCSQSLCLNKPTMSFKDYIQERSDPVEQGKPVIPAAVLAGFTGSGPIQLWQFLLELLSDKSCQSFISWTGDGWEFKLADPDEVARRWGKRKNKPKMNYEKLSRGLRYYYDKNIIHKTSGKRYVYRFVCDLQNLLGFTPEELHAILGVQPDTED
# In short: as §1
# [12] = target: T9, SPDEF (Homo sapiens, UniProt O95238 1-335)
# T9 sequence: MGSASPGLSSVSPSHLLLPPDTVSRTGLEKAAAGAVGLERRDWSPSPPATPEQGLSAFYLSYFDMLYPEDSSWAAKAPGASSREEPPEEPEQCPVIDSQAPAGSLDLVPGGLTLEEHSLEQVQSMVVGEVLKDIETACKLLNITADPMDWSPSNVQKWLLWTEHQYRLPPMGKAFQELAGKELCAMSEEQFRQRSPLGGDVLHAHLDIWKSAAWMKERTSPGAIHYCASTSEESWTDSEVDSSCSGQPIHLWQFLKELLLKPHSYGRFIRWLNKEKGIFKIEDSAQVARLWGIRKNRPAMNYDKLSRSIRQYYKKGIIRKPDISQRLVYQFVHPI
# In short: as §1
# [13] = target: T10, ETV7 (Homo sapiens, UniProt Q9Y603 1-341)
# T10 sequence: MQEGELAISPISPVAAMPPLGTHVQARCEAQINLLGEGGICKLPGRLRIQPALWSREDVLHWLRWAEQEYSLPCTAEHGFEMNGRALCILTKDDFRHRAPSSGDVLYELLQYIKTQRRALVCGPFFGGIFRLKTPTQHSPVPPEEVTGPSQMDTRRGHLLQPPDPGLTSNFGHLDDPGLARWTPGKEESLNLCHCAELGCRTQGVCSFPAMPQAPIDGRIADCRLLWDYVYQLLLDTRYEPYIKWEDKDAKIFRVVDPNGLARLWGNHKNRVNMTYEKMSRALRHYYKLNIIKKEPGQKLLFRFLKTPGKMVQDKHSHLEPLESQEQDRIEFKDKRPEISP
# In short: as §1
# [14] = target: T11, ELF5 (Homo sapiens, UniProt Q9UKW6-2 1-255)
# T11 sequence: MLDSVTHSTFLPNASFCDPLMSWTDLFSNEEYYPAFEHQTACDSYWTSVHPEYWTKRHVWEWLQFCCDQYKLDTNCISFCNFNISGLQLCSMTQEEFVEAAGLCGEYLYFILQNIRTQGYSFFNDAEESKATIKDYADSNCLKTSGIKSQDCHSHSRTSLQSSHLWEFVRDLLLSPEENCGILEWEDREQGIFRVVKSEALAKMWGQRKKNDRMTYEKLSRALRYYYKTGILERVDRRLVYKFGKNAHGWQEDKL
# In short: as §1
# [15] = target: T12, ETV3 (Homo sapiens, UniProt P41162-2 1-143)
# T12 sequence: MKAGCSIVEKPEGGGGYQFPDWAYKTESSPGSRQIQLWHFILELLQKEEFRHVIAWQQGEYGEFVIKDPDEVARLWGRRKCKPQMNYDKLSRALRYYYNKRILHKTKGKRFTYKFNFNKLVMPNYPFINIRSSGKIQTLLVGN
# In short: as §1
# [16] = target: ETV6 (Homo sapiens, UniProt P41212 1-452)
# In short: as §1
# Sequence of ETV5 (P41161 whole entry): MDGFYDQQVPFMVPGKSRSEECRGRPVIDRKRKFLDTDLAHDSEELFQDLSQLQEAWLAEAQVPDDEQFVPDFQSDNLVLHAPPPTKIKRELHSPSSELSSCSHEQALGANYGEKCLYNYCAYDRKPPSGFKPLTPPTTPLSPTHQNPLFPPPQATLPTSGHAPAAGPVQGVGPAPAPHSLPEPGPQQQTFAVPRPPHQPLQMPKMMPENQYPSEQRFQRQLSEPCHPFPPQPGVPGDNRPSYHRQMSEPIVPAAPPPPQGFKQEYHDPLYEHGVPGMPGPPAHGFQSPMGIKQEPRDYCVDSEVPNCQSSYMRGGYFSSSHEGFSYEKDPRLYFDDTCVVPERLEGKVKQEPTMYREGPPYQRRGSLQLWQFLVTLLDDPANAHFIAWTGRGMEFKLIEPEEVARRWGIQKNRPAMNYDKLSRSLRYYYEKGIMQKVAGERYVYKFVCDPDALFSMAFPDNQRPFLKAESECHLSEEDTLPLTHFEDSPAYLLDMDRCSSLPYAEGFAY
# Sequence of ELF4 (Q99607 whole entry): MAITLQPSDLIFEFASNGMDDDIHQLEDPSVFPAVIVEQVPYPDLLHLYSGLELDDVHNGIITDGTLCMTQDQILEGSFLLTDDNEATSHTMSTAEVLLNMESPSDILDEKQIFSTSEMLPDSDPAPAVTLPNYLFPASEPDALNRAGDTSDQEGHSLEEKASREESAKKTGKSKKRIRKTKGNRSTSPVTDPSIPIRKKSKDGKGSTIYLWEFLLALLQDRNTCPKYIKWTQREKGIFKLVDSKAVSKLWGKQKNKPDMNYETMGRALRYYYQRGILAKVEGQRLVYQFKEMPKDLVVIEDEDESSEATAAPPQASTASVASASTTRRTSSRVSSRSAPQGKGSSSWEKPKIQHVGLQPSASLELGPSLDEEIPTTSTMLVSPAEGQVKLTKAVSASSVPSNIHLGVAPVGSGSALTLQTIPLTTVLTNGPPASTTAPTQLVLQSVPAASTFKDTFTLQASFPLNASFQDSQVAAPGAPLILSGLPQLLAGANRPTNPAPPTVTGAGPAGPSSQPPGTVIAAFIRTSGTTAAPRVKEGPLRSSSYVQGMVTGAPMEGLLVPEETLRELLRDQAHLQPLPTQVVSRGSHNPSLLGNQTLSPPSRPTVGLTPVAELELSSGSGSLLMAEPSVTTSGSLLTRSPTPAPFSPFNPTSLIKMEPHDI
# Sequence of ETV1 (P50549 whole entry): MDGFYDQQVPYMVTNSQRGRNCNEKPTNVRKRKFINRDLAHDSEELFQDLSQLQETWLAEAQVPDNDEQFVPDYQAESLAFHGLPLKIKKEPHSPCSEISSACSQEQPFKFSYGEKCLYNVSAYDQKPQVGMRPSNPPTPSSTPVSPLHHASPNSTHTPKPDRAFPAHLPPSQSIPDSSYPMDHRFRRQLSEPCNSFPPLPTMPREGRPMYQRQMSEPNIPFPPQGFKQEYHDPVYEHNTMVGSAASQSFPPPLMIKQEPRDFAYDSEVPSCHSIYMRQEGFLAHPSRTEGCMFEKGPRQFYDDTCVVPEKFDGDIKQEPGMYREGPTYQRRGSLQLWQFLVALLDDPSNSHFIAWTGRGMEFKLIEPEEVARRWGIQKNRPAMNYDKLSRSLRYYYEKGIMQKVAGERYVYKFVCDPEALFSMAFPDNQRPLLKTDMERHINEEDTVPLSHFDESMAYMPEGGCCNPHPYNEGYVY
# Sequence of ETV6 (P41212 whole entry): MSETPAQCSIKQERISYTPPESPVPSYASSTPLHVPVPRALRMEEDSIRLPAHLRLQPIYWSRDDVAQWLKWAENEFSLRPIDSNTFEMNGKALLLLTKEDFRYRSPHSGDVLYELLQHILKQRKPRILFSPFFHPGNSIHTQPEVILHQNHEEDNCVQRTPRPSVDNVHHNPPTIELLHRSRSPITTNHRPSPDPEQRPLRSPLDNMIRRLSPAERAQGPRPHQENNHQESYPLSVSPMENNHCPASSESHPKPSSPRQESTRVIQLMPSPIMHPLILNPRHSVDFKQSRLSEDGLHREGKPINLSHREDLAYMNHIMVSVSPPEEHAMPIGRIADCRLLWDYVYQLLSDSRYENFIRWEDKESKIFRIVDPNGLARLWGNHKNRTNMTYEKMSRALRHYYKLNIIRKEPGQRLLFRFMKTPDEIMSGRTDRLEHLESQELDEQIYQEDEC
Sequence,binding signal [1],binding signal [2],binding signal [3],binding signal [4],binding signal [5],binding signal [6],binding signal [7],binding signal [8],binding signal [9],binding signal [10],binding signal [11],binding signal [12],binding signal [13],binding signal [14],binding signal [15],binding signal [16]
TGGCAG,"1.18 fold enrichment (6-mer frequency, TF over GST control)","1.07 fold enrichment (6-mer frequency, TF over GST control)","1.05 fold enrichment (6-mer frequency, TF over GST control)","1.02 fold enrichment (6-mer frequency, TF over GST control)","1.01 fold enrichment (6-mer frequency, TF over GST control)","1.29 fold enrichment (6-mer frequency, TF over GST control)","1.02 fold enrichment (6-mer frequency, TF over GST control)","1.05 fold enrichment (6-mer frequency, TF over GST control)","1.11 fold enrichment (6-mer frequency, TF over GST control)","1.12 fold enrichment (6-mer frequency, TF over GST control)","1.05 fold enrichment (6-mer frequency, TF over GST control)","1.05 fold enrichment (6-mer frequency, TF over GST control)","1.04 fold enrichment (6-mer frequency, TF over GST control)","1.09 fold enrichment (6-mer frequency, TF over GST control)","1.16 fold enrichment (6-mer frequency, TF over GST control)","1.09 fold enrichment (6-mer frequency, TF over GST control)"
TCACAG,"1.09 fold enrichment (6-mer frequency, TF over GST control)","1.07 fold enrichment (6-mer frequency, TF over GST control)","1.04 fold enrichment (6-mer frequency, TF over GST control)","1.17 fold enrichment (6-mer frequency, TF over GST control)","1.04 fold enrichment (6-mer frequency, TF over GST control)","1.28 fold enrichment (6-mer frequency, TF over GST control)","1.13 fold enrichment (6-mer frequency, TF over GST control)","1.05 fold enrichment (6-mer frequency, TF over GST control)","1.02 fold enrichment (6-mer frequency, TF over GST control)","1.13 fold enrichment (6-mer frequency, TF over GST control)","1.06 fold enrichment (6-mer frequency, TF over GST control)","1.05 fold enrichment (6-mer frequency, TF over GST control)","1.11 fold enrichment (6-mer frequency, TF over GST control)",–,"1.06 fold enrichment (6-mer frequency, TF over GST control)","1.11 fold enrichment (6-mer frequency, TF over GST control)"
